Activity calls are given as the source filed them. Calls come from the whole dose curve; as a rule, active = well fitted activation curve with a large enough effect; inactive = flat fitted curve, though single readings scatter.

The experiment is described as follows: Followup screen of LOPAC molecules that induce DNA re-replication in SW480 adenocarcinoma cells. The conditions noted are these: Hoechst nuclear DNA content imaging, 48 h; series mostly up to 46.1 µM; activation (re-replication): at the top concentration. An excerpt: NIH Molecular Libraries Probe Production Network [MLPCN] NIH Chemical Genomics Center [NCGC] MLPCN Grant: Fast Track K99 CA136555 Assay Provider: Melvin DePamphilis, NICHD, NIH Assay Overview Eukaryotic cells normally restrict genome duplication to once per cell division. When this process is aberrant, DNA re-replication occurs when cells reinitiate DNA replication before the first round of replication is complete. DNA re-replication induces the DNA damage response, arrests cell proliferation, and triggers apoptosis. The cell cycle components cyclin A, Cdt-1, Cdc6 and geminin are critical regulators of this process and their misregulation results in DNA re-replication in normal and cancer cells. To identify compounds that induce re-replication in normal cells, an image-based assay was used to measure DNA content of nuclei, as detected by the fluorescent DNA binding dye, Hoechst. Cell nuclei were imaged by a fluorescence scanning plate imager and compounds that induce DNA re-replication were identified by the increase of nuclei with elevated fluorescence intensity.
Assay Protocol Summary For screening, 250 cells in 5 uL/well were dispensed into black clear 1536-well plates (Aurora) using a solenoid-based dispenser. Following transfer of 23 nL compound or DMSO vehicle by a pin tool, the plates were incubated 48 hr at 37 C and 5% CO2. After addition of 1 uL/well Hoescht stain, the plates were incubated 40 min at 37 C, 5% CO2 and total intensity of fluorescent objects (nuclei) were enumerated by an Acumen Explorer Ex3 (TTP LabTech) fluorescence scanning plate imager (405 nm excitation, 500-530 nm emission). Keywords: NIH Roadmap, MLPCN, MLI, MLSMR, qHTS, NCGC, DNA replication, cancer
With `CCCCCCN(CCCCCC)C(=O)Cc1c(-c2ccc(F)cc2)[nH]c2ccccc12`, the Potency was 26800 nM (active). For `CC(=O)[O-].CS(C)=O.[Cu+]`, the “activation (re-replication)” value is 2.13% (inactive).

For the compound `CS(C)=O.[Cl-].[Cl-].[Cu+2]`, the “activation (re-replication)” value is 5.94% (inactive). Turning to `CCN(CC)C(=S)SSC(=S)N(CC)CC`, the Potency is 30 nM (active).

`CC(=O)[O-].CCN(CC)C(=S)SSC(=S)N(CC)CC.[Cu+]`: the Potency was 37.8 nM (active). For `CCN(CC)C(=S)SSC(=S)N(CC)CC.[Cl-].[Cl-].[Cu+2]`, the Potency is 37.8 nM (active).

Values taken from PubChem BioAssay AID504806 (National Center for Advancing Translational Sciences (NCATS), 2011).
